In all, about 33,000 sequences were measured (“E-score (-0.5 to 0.5)”: median about -0.012, highest 2% from about 0.27 on). This is one part of a sample in which the highest values are shown more often than they occur.
Target: T1, Vhr1 (UniProt P40522)
T1 sequence: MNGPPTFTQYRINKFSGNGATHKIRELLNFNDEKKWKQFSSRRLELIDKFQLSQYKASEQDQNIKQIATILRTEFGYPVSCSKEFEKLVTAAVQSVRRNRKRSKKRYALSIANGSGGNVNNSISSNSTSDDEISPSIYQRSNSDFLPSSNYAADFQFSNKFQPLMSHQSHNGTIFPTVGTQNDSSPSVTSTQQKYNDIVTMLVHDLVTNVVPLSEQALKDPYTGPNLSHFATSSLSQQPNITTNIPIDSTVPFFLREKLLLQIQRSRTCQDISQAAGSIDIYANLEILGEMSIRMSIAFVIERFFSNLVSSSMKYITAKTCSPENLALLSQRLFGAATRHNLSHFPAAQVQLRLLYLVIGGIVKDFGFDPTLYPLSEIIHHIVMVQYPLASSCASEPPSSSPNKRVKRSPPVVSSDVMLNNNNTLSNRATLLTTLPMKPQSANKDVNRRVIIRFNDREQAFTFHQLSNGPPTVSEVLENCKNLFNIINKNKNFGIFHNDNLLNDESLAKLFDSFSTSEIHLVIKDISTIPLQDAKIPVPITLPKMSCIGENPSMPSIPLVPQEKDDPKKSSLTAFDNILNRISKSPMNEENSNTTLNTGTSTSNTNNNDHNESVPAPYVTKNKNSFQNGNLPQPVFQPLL
Assay: PBM E-score (8-mer binding enrichment) (E-score (-0.5 to 0.5)); higher = stronger / more preferred TF binding
Details: protein concentration: 200 nM; construct: GST-full length
Summary of the method: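 Bound GST-tagged yeast transcription factors, applied at about 100-200 nM to double-stranded universal all-10-mer Agilent arrays, were detected with fluorescent anti-GST. Scans were normalised with masliner. A modified Wilcoxon-Mann-Whitney statistic, the E-score, was assigned to each ungapped eight-base word pooled with its reverse complement by the Universal PBM Analysis Suite.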

Sequence | PBM E-score
AAGTACTC | 0.0478
GTGAATGA | 0.0662
AGTGTGAG | 0.147
GGCGGGAA | -0.0569
AGGACGCG | -0.226
CCGCTAGC | -0.266
ATATAGAA | 0.11
CTGGGCTC | -0.135
AGTCAGTC | 0.214
AGAGTACT | 0.0467
AGCAAGGG | -0.0155
AGGATGGC | 0.124
CCGGCCGC | -0.048
CATATATA | 0.256
AATCATCC | 0.405
CCAATTCC | -0.0792
CACCCGAC | 0.0689
CTAGTTGA | 0.202
ACTGTTGG | 0.034
CCGCCCCA | 0.349
TCACCCAA | 0.177
GGTCATAC | 0.0467

Sequence | PBM E-score
AGTGATTA | 0.216
GTCAGGTA | 0.126
ATGATTAC | 0.391
GACGACTC | 0.358
GCTGGGAA | 0.0455
ATCATGAC | 0.335
ACCTGGAC | 0.0512
GTGGGTCA | 0.365
AAGTCCGA | -0.205
AACACAGG | 0.0235
TACTCGCA | 0.263
AGTGACGA | 0.139
TACAGTCA | 0.294
GCGACTCC | 0.414
CCTCGGCA | -0.129
AGAGAGTC | 0.215
GCGAATCA | 0.345
AGTCACCA | 0.426
ACCCACCA | 0.296
ACCATGTC | 0.144
GTGTGAGA | 0.0943
ACTCATGA | 0.369

Sequence | PBM E-score
ATAATCAG | 0.0967
TAGAATCA | 0.185
TGACAACA | 0.115
CCAGACGC | -0.029
CGCCAAGA | -0.0615
CCTCATAC | -0.119
ATGGGTGG | 0.242
CACCCGCA | -0.0465
CCCATGAA | 0.0105
AGCCCGAC | 0.0296
ATGCCCTC | -0.0196
ACATAACA | 0.0352
ATTCATGC | 0.21
AGTTAGTA | 0.137
CCATTAGC | -0.0966
GAGACTAA | -0.00777
GGCGCGCA | 0.121
GAATCGAC | -0.005
TAGAAGGA | -0.332
ATTTGACA | -0.00873
AAGTCGTA | -0.0973
CATATCAG | -0.0382

Sequence | PBM E-score
GGAGTCGA | 0.122
TCCTGACA | 0.107
ACCCACCG | 0.256
GTCGCGAC | 0.379
AATAGTCA | 0.344
ATGTAGCG | -0.0682
ACTCAGCG | 0.133
GATGAGTA | 0.382
ACGACCTA | 0.143
CATCTATA | 0.0881
CAGGAATC | 0.313
CGATCGCA | 0.178
CCCAGGCA | 0.0398
GACAGCTC | -0.0639
ACGACTCC | 0.366
ATCACACG | 0.102
ACAGTGGG | -0.133
CGTCAGGA | -0.0893
GGTACTTA | -0.103
GGTCACTA | -0.0218

From the supplement of paper PMC3334620
